Consider 12 compounds from PubChem BioAssay (EPA / NIEHS).

Results filed as inconclusive are left out. Calls of active or inactive are those of the source. How the source made its calls, unless noted: active means hit-call score of the fitted dose curve at least 0.9, where 1 is the maximum; inconclusive means response in the unintended direction; inactive means score below 0.9.

One assay relates to SERPINA7 (gene 6906). The assay can be described thus: CCTE_GLTED_hTBG: CCTE's human Thyroxine-binding Globulin (TBG) Inhibition Assay, Great Lakes Toxicology and Ecology Division (GLTED) Lab (AID 2284343).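 Further: active chemicals lower fluorescence versus DMSO baseline by displacing probe.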 A digest of the protocol:
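Measures how far test chemicals displace ANSA bound to purified human TBG. The read-out is fluorescence at 380 nm excitation and 475 nm emission, taken after 2 h of incubation.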

Assay [1] in a line: CCTE_Deisenroth_H295R-HTRF_384WELL_ESTRADIOL: CCTE's H295R-HTRF Assay Evaluation of Estradiol Concentration, Deisenroth Lab (AID 2284361; active means hit-call score of the fitted dose curve at least 0.9, where 1 is the maximum; inactive means score below 0.9). The conditions noted are these: actives raise or lower the signal. In outline: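 H295R cells exposed 48 h to chemicals at 0.001 - 100 uM final (nine points, triplicate); estradiol in conditioned medium measured by HTRF immunoassay, fitted bidirectionally versus DMSO. Viability by CellTiter-Glo on same plates.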
In general terms: Time-resolved FRET reads energy transfer from a long-lived donor to a nearby acceptor.

Assay [2] can be described thus: CCTE_Deisenroth_H295R-HTRF_384WELL_TESTOSTERONE: CCTE's H295R-HTRF Assay Evaluation of Testosterone Concentration, Deisenroth Lab (AID 2284373; active means hit-call score of the fitted dose curve at least 0.9, where 1 is the maximum; inactive means score below 0.9). The conditions noted are these: actives raise or lower the signal. A digest of the protocol:
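H295R cells were acclimated 24 h, then exposed 48 h to nine concentrations (0.001–100 uM final) in technical triplicate, n=5. Testosterone in conditioned medium was measured by HTRF (em 620/665 nm). Fitting was bidirectional versus DMSO; CellTiter-Glo viability ran on the same plates.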

Assay [3] is described as follows: CCTE_Deisenroth_H295R-HTRF_384WELL_CTOX: Cytotoxicity Assessment in CCTE's H295R-HTRF Assay, Deisenroth Lab (AID 2284380). A digest of the protocol:
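H295R adrenocortical carcinoma cells plated 24 h, then exposed 48 h to nine-point series 0.001–100 uM final, triplicate, n=5. ATP measured by CellTiter-Glo 2.0 luminescence on same plates after medium collection; loss versus DMSO.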

The nature of assay [4]: CCTE_Mundy_HCI_iCellGluta_NOG_NeuronCount: CCTE's Neurite Outgrowth Assay in iCellGluta cells for Neuron Count, Mundy Lab (AID 2284340).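 Further: cells fixed about 48 h after compound addition.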 In outline:
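Neuron count read by automated high-content imaging of Hoechst 33342 and betaIII-tubulin/Alexa Fluor-488 labelling in human iPSC glutamatergic neurons. Activity fitted relative to DMSO.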

Assay [5] in a line: CCTE_Mundy_HCI_iCellGluta_NOG_NeuriteCount: CCTE's Neurite Outgrowth Assay in iCellGluta cells for Neurite Count, Mundy Lab (AID 2284342).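 Further: chemical exposure about 48 hours starting 2 hours after plating.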
Assay [6] is described as follows: VALA_MIGHUV1_ScratchOnly_WoundArea: VALA Sciences human Umbilical Vein Endothelial Cell Migration (MIGHUV) Assay, Area of Scratch Wound Inhibited Recovery (AID 2284336). A digest of the protocol:
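HUVEC monolayers (9000 cells/well) were scratched after 24 h, dosed within 30 min (six concentrations, triplicate, 0.1% DMSO), allowed 24 h recovery, then fixed. Hoechst-stained nuclei in the wound imaged; cytochalasin D as reference.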

A short description of assay [7]: VALA_TUBHUV_Agonist_TubuleLength: VALA Sciences human Umbilical Vein Endothelial Tubule Formation (TUBHUV) Agonism Assay (AID 2284337). In outline:
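HUVEC co-cultured with fibroblasts (1:3) 3 days in 10 ng/ml VEGF, then 3 days with compound plus VEGF; 0.1 % DMSO neutral control. Fixed, nuclear and CD31 stained; tubule length by fluorescence imaging.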

The nature of assay [8]: VALA_TUBIPS_Agonist_CellCount: Viability Assessment in the VALA Sciences human iPS-derived Endothelial Tubule Formation (TUBIPS) Agonism Assay (AID 2284338).
A further assay has as its system TTR (gene 7276). The assay can be described thus: CCTE_GLTED_hTTR_0.125uM: CCTE's human Transthyretin (hTTR) Inhibition Assay, with 0.125uM TTR, Great Lakes Toxicology and Ecology Division (GLTED) Lab (AID 2284431; active means hit-call score of the fitted dose curve at least 0.9, where 1 is the maximum; inactive means score below 0.9;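 further: hits lower the fluorescence signal relative to DMSO baseline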). In outline:
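Probe-displacement format: chemicals competing for the T4 site release ANSA from 0.125uM TTR during a 2 h incubation, measured by fluorescence at 380 excitation and 475 emission.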

As for `C[Si](Cn1cncn1)(c1ccc(F)cc1)c1ccc(F)cc1`, the AC50 with SERPINA7 (gene 6906) is 4.09 µM (active); in assay [1] it was 968 nM (active). The call in assay [2] and in [3] was inactive.
Regarding `CCOP(=O)(NC(C)C)Oc1ccc(SC)c(C)c1` (stereo not drawn), the figures for the AC50 (in assay [4]; in the assay with SERPINA7 (gene 6906)) were 51 µM (active) and 14.6 µM (active), respectively. For the same compound, the outcome in assay [5] was inactive.
As for `FC(F)C(F)(F)OCC(Cn1cncn1)c1ccc(Cl)cc1Cl` (stereo not drawn), the AC50 in the assay on SERPINA7 (gene 6906) was 10.1 µM (active).
Turning to `CN1COCN(Cc2cnc(Cl)s2)C1=N[N+](=O)[O-]`, in assay [5], the compound was classed as inactive.
Regarding `COP(=O)(OC)OC(Br)C(Cl)(Cl)Br` (stereo not drawn), the AC50 in [4] is 21.7 µM (active); in assay [5], 16.4 µM (active).
As for `CC1=NNC(=O)N(/N=C/c2cccnc2)C1`, the compound was classed as inactive in [6], in [7], in [8], in [4] and in assay [5].
Take `CCC(CC)Nc1c([N+](=O)[O-])cc(C)c(C)c1[N+](=O)[O-]`: the AC50 with SERPINA7 (gene 6906) is 1.64 µM (active); in the assay on TTR (gene 7276), 448 nM (active).
`C=C(C)[C@H]1Cc2c(ccc3c2O[C@@H]2COc4cc(OC)c(OC)cc4[C@@H]2C3=O)O1`: the AC50 in assay [4] is 0.0672 µM (active); in assay [5], 0.907 µM (active).
Consider `CCCOCC(=Nc1ccc(Cl)cc1C(F)(F)F)n1ccnc1`, for which the AC50 in assay [1] was 270 nM (active); in assay [2] it was 414 nM (active); in the assay with TTR (gene 7276) it was 3560 nM (active). Further, in assay [3], the result was inactive.
As to `CN(C)[C@@H]1C(=O)C(C(N)=O)=C(O)[C@@]2(O)C(=O)C3=C(O)c4c(O)cccc4[C@@](C)(O)[C@H]3[C@H](O)[C@@H]12`, the AC50 in assay [6] is 90.1 µM (active); in assay [7] it was 7.49 µM (active); in [8], 9.92 µM (active); in assay [4], 13.4 µM (active); in assay [5], 19.9 µM (active).
Take `CCCCSP(=O)(SCCCC)SCCCC`: the AC50 in assay [4] was 49.9 µM (active). The result in [5] was inactive.
Take `CCOP(=S)(OCC)SCCSCC`: the compound was classed as inactive in assay [4]. Further, the AC50 in the assay on SERPINA7 (gene 6906) was 13.9 µM (active).

As a reminder, the AC50 is the concentration giving half of the maximal activity seen.
